Assay results published in PubChem BioAssay (NCATS).
Records with an inconclusive call do not appear. A call without a number means that no potency is given here. Calls of active or inactive are those of the source. Calls follow the shape of the dose curve; as a rule, active = well fitted inhibition curve with a large enough effect; inconclusive = small, poorly fitted or top-dose-only effect; inactive = flat fitted curve, though single readings scatter.

Key:
Experiment in all cases: qHTS profiling for inhibitors of Plasmodium falciparum proliferation (AID 504749); also: nearly all actives have a fitted effect of over 60% in size
Conditions in all cases: P. falciparum in erythrocytes, SYBR Green DNA, 72 h; series mostly up to 28.7 µM
CP315 = tested on: CP315
In short: (§1)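 SYBR Green fluorescence (ex 485 nm, em 535 nm) reports parasite DNA after 72 h compound exposure of infected red cells at 0.3% parasitemia, 2.5% hematocrit; signal normalized to 0.29 uM artemisinin and vehicle wells.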

CP325 = tested on: CP325
In short: as §1

CP329 = tested on: CP329
In short: as §1

CP335 = tested on: CP335
In short: as §1

DFO2036 = tested on: DFO2036
In short: as §1

DIV14 = tested on: DIV14
In short: as §1

DIV17 = tested on: DIV17
In short: as §1

DIV30 = tested on: DIV30
In short: as §1

Dd2 = tested on: Dd2
In short: as §1

ECU = tested on: ECU
In short: as §1
Potency is read from the fitted curve at half-maximal effect.

Row | Structure (SMILES) | Potency (CP315) | Potency (CP325) | Potency (CP329) | Potency (CP335) | Potency (DFO2036) | Potency (DIV14) | Potency (DIV17) | Potency (DIV30) | Potency (Dd2) | Potency (ECU)
1 | Nc1ccc(S(=O)(=O)NCc2ccccc2)cc1 | inactive | inactive | inactive | inactive | inactive | inactive | inactive | inactive | inactive | inactive
2 | CC(=O)Nc1ccc(OCC(O)CNC(C)C)cc1 (stereo not drawn) | inactive | inactive | inactive | inactive | inactive | inactive | inactive | inactive | inactive | inactive
3 | O=C(O)P(=O)(O)O | inactive | inactive | inactive | inactive | inactive | inactive | inactive | inactive | inactive | inactive
4 | NS(=O)(=O)c1ccc(Cl)c(S(N)(=O)=O)c1 | inactive | inactive | inactive | inactive | inactive | inactive | inactive | inactive | inactive | inactive
5 | N=C(N)N1CCc2ccccc2C1 | inactive | inactive | inactive | inactive | inactive | inactive | inactive | inactive | inactive | inactive
6 | Cl/C(=C\n1cncn1)c1ccc(Cl)cc1Cl | inactive | inactive | inactive | inactive | inactive | inactive | inactive | inactive | inactive | inactive
7 | O=S(=O)(O)c1ccc(O)cc1 | inactive | inactive | inactive | inactive | inactive | inactive | inactive | inactive | inactive | inactive
8 | Cc1cc(NS(=O)(=O)c2ccc(N)cc2)nc(C)n1 | inactive | inactive | inactive | inactive | inactive | inactive | inactive | inactive | inactive | inactive
9 | CC[C@H](c1ccc(O)cc1)[C@@H](CC)c1ccc(O)cc1 | inactive | inactive | inactive | inactive | inactive | inactive | inactive | inactive | inactive | inactive
10 | Cc1ccc(O)c([C@H](CCN(C(C)C)C(C)C)c2ccccc2)c1 | 16.9 µM (active) | 10.7 µM (active) | 13.5 µM (active) | 5.36 µM (active) | 5.01 µM (active) | 1.35 µM (active) | 1.2 µM (active) | 6.01 µM (active) | 2.51 µM (active) | 3.98 µM (active)
11 | O=c1[nH]c(=O)n([C@H]2C[C@H](O)[C@@H](CO)O2)cc1F | inactive | inactive | inactive | inactive | inactive | inactive | inactive | inactive | inactive | inactive
12 | CC(=O)NC(=O)c1ccccc1O | inactive | inactive | inactive | inactive | inactive | inactive | inactive | inactive | inactive | inactive
13 | CC(=O)N[C@@H](CCC(=O)O)C(=O)O | inactive | inactive | inactive | inactive | inactive | inactive | inactive | inactive | inactive | inactive
14 | CC(=O)NO | inactive | inactive | inactive | inactive | inactive | inactive | inactive | inactive | inactive | inactive
15 | O[C@@H](c1cc(C(F)(F)F)nc2c(C(F)(F)F)cccc12)[C@H]1CCCCN1 | 0.169 µM (active) | 0.135 µM (active) | 0.269 µM (active) | 0.107 µM (active) | 0.0355 µM (active) | 0.0338 µM (active) | 0.0338 µM (active) | 0.0338 µM (active) | 0.0282 µM (active) | 0.0126 µM (active)
16 | FC1(F)C(F)(F)C(F)(F)C2(F)C(F)(F)C(F)(F)C(F)(F)C(F)(F)C2(F)C1(F)F (stereo not drawn) | inactive | inactive | inactive | inactive | inactive | inactive | inactive | inactive | inactive | inactive
17 | Nc1nc(-c2ccccc2)c(Br)c(=O)[nH]1 | inactive | inactive | inactive | inactive | inactive | inactive | inactive | inactive | inactive | inactive
18 | COc1ccccc1N1CCN(CCCCNC(=O)c2ccc(-c3ccc(C(C)=O)cc3)cc2)CC1 | inactive | inactive | inactive | inactive | inactive | inactive | inactive | inactive | inactive | inactive
19 | Nc1nc(N)c(-c2ccccc2)s1 | inactive | inactive | inactive | inactive | inactive | inactive | inactive | inactive | inactive | inactive
20 | CNCCc1ccccn1 | inactive | inactive | inactive | inactive | inactive | inactive | inactive | inactive | inactive | inactive
21 | C#C[C@]1(O)CC[C@H]2[C@@H]3CCc4cc(OC)ccc4[C@H]3CC[C@@]21C | inactive | inactive | inactive | inactive | inactive | inactive | inactive | inactive | inactive | inactive
22 | Cc1ccc(S(=O)(=O)NC(=O)NC2CCCC2)cc1 | inactive | inactive | inactive | inactive | inactive | inactive | inactive | inactive | inactive | inactive
23 | CCN(CC)CCNc1ccc(CO)c2sc3ccccc3c(=O)c12 | 6.01 µM (active) | 4.78 µM (active) | 4.78 µM (active) | 1.51 µM (active) | 0.447 µM (active) | 4.26 µM (active) | 2.39 µM (active) | 9.53 µM (active) | 2.24 µM (active) | 0.708 µM (active)
24 | CCCCCCCC/C=C\CCCCCCCCN | inactive | inactive | inactive | inactive | inactive | inactive | inactive | inactive | inactive | inactive

Row | Structure (SMILES) | Potency (CP315) | Potency (CP325) | Potency (CP329) | Potency (CP335) | Potency (DFO2036) | Potency (DIV14) | Potency (DIV17) | Potency (DIV30) | Potency (Dd2) | Potency (ECU)
25 | CCOc1cc(OCC)c(C(=O)CCC(=O)O)cc1OCC | inactive | inactive | inactive | inactive | inactive | inactive | inactive | inactive | inactive | inactive
26 | Nc1ccc(S(=O)(=O)Nc2cnc3ccccc3n2)cc1 | inactive | inactive | inactive | inactive | inactive | inactive | inactive | inactive | inactive | inactive
27 | CC(=O)Nc1ccc(OC(=O)c2ccccc2OC(C)=O)cc1 | inactive | inactive | inactive | inactive | inactive | inactive | inactive | inactive | inactive | inactive
28 | COc1ccc(-c2cc(C(F)F)nn2-c2ccc(S(N)(=O)=O)cc2)cc1F | inactive | inactive | inactive | inactive | inactive | inactive | inactive | inactive | inactive | inactive
29 | CCOC(=O)c1c(N)sc2c1CCN(Cc1ccccc1)C2 | 6.75 µM (active) | 4.78 µM (active) | 4.78 µM (active) | 4.26 µM (active) | 7.08 µM (active) | 2.69 µM (active) | 7.57 µM (active) | 13.5 µM (active) | 7.94 µM (active) | 7.08 µM (active)
30 | CCOC(=O)C(C#N)=C(c1ccccc1)c1ccccc1 | inactive | inactive | inactive | inactive | inactive | inactive | inactive | inactive | inactive | inactive
31 | CCCCCCCCCCCCCCCC(=O)O | inactive | inactive | inactive | inactive | inactive | inactive | inactive | inactive | inactive | inactive
32 | COc1ccc(CN(CCN(C)C)c2ncccn2)cc1 | inactive | inactive | inactive | inactive | inactive | inactive | inactive | inactive | inactive | inactive
33 | COP(=O)(OC)OC(c1ccc(Cl)cc1)P(=O)(OC)OC (stereo not drawn) | inactive | inactive | inactive | inactive | inactive | inactive | inactive | inactive | inactive | inactive
34 | Cc1cccc(C)c1NC(=O)CN1CCCC1 | inactive | inactive | inactive | inactive | inactive | inactive | inactive | inactive | inactive | inactive
35 | CC(=O)Nc1ccc(S(=O)(=O)Nc2ccc([N+](=O)[O-])cc2)cc1 | inactive | inactive | inactive | inactive | inactive | inactive | inactive | – | inactive | inactive
36 | O=C(Nc1ccc([N+](=O)[O-])cc1)Nc1ccc([N+](=O)[O-])cc1 | inactive | inactive | inactive | 4.78 µM (active) | inactive | – | inactive | inactive | – | inactive
37 | O=C(O)c1ccc(S(=O)(=O)N(Cl)Cl)cc1 | inactive | inactive | inactive | inactive | inactive | inactive | inactive | inactive | inactive | inactive
38 | COc1cc(C(=S)N2CCOCC2)ccc1O | inactive | inactive | inactive | inactive | inactive | inactive | inactive | inactive | inactive | inactive
39 | CC(C)Nc1cccnc1N1CCN(C(=O)c2cc3cc(NS(C)(=O)=O)ccc3[nH]2)CC1 | inactive | inactive | inactive | inactive | inactive | 0.379 µM (active) | 1.07 µM (active) | – | – | inactive
40 | CCOc1ccccc1C(N)=O | inactive | inactive | inactive | inactive | inactive | inactive | inactive | inactive | inactive | inactive
41 | CC(=O)NCCCCCC(=O)O | inactive | inactive | inactive | inactive | inactive | inactive | – | inactive | inactive | inactive
42 | O=C(NCCc1c[nH]c2ccccc12)c1cccnc1 | inactive | inactive | inactive | inactive | inactive | inactive | inactive | inactive | inactive | inactive
43 | CCNC(=O)/C=C/c1cccc(Br)c1 | inactive | inactive | inactive | inactive | inactive | – | inactive | inactive | inactive | inactive
44 | CC(C)Cn1cnc2c1c(=O)n(C)c(=O)n2C | inactive | inactive | inactive | inactive | inactive | inactive | inactive | inactive | inactive | inactive
45 | Cc1cccc(C)c1NC(=O)CN1CCCCCC1 | inactive | inactive | inactive | inactive | inactive | inactive | – | – | inactive | inactive
46 | CCNC(=O)NCc1cccc(Cl)c1 | inactive | inactive | inactive | inactive | inactive | inactive | – | inactive | inactive | inactive
47 | CC(=O)Nc1ncc([N+](=O)[O-])s1 | inactive | inactive | inactive | inactive | inactive | inactive | – | inactive | inactive | inactive
48 | CCOc1ccccc1OCCN[C@H](C)Cc1ccc(OC)c(S(N)(=O)=O)c1 | inactive | inactive | inactive | inactive | inactive | inactive | – | inactive | inactive | inactive
